Only some compounds are listed: those with a hit (about 2.2% of all), similar ones and a draw of the others.
Nrf2 activator = qHTS of Nrf2 Activators. AREc32 ARE-luciferase reporter (MCF7-derived line), luminescence, 24 h. 410,000 compounds, 0.31% hits. Potency, µM (titrated, usually from 46.1 µM), for the others: at the highest dose activation, usual class: activators. AID 624171, 2012; also: potency is read from the fitted curve at half-maximal effect; % of control where 0% means no effect; nearly all actives have a fitted effect of over 65% in size
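Each well held 1000 AREc32 cells, which were incubated with compound for 24 hr at 37 deg C after overnight attachment, and ARE reporter activity was quantified by firefly luciferase luminescence.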
miR-21 act = qHTS Assay for Modulators of miRNAs and/orActivators of miR-21; HeLa miR-21 FLuc reporter, luciferase, 48 h; Potency, µM (doses to about 38.3 µM), without a hit: at the highest dose activity change, positive = activation, usual class: activators; 340,000 tested, under 10 active; AID 2288, 2010;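 also: % of control where 0% means no effect; miR-21 action dims this reporter so a rising signal means less miR-21 action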
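Using DMEM plus 10% FBS, HeLa miR-21-FLuc cells are incubated with test compounds (final up to about 40uM) for 48 hours; firefly luciferase signal is then imaged following reagent-mediated lysis.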
B2AR arrestin = qHTS assay of beta-arrestin-biased ligands of beta2-adrenergic receptor; beta-arrestin recruitment to beta2AR, cell-based reporter; 330,000 compounds, 0.02% hits; AID 492947, 2010; Beta-2 adrenergic receptor (Homo sapiens), P07550; Potency, µM (highest dose often 46.1 µM), inactives show at the highest dose activation, actives largely listed as activators;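 also: potency is read from the fitted curve at half-maximal effect; 0% = DMSO controls and full agonism = EC100 isoproterenol or metaproterenol; nearly all actives have a fitted effect of over 65% in size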
Target sequence (P07550 whole entry, looked up): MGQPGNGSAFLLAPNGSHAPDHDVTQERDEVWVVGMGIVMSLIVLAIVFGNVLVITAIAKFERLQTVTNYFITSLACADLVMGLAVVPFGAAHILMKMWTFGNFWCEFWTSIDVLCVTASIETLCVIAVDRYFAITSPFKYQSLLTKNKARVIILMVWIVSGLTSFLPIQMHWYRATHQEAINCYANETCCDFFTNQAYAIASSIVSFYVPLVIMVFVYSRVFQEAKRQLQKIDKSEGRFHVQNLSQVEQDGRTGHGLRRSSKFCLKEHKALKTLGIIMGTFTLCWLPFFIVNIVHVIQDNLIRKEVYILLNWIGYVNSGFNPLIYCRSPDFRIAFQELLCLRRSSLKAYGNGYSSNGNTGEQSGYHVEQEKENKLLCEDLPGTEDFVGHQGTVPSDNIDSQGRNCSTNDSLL
A549 viability = Nrf2 qHTS screen for inhibitors: counterscreen for cytotoxicity; A549 ARE-Fluc cells, CellTiter-Fluor viability, 18-24 h; Potency, µM (series often up to 46 µM), for inactives: top-dose activity change, negative = cytotoxicity, hits mostly inhibitors; 390,000 compounds, 0.16% hits; also: potency is read from the fitted curve at half-maximal effect; % is scaled to controls: 0 for no effect and ±100 for the full control effect
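A549 ARE-Fluc cells in 5% FBS OPTI-MEM, 5000 cells/well, rested 2 h then exposed to compounds in concentration-response for 18-24 h at 37 °C. Viability by CellTiter-Fluor fluorescence (Ex 405/Em 525) after 30 min; luciferase luminescence (BugLite, 15 min, RT) read afterwards.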
Nrf2 inh = Nrf2 qHTS screen for inhibitors; Potency, µM (doses to about 46 µM), without a hit: top-dose activity change, negative = inhibition, usual class: inhibitors; A549 ARE-Fluc reporter, luciferase luminescence, 18-24 h; 360,000 compounds, 2.1% hits; AID 504444, 2011; also: potency is read from the fitted curve at half-maximal effect; % is scaled to controls: 0 for no effect and ±100 for the full control effect; nearly all actives have a fitted effect of over 60% in size
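Cells were seeded and rested 2 h, then exposed to compounds for 18-24 h. CellTiter-Fluor was read first as a viability measure. BugLite was added 15 min before the final luminescent read of ARE-luciferase activity in A549 cells.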
* = called active by the depositor; ? = inconclusive; . = no result shown; [ ] = remark or other dose. Calls follow the shape of the dose curve; as a rule, active = well fitted curve in the direction sought with a large enough effect; inconclusive = small, poorly fitted or top-dose-only effect, or another doubt; inactive = no such curve, though single readings can be large; an effect the other way counts as inactive or inconclusive.

SMILES	Nrf2 activator	miR-21 act	B2AR arrestin	A549 viability	Nrf2 inh
CCc1ccc(S(=O)(=O)NCCc2csc3nc(-c4ccccc4)nn23)s1	0%	?	.	-1%	.
Cc1cc(C(=O)CN2C(=O)C(=O)N(C3CCCC3)C2=O)c(C)n1CCc1ccccc1	-1%	.	-1%	-5%	18µM*
COc1cccc(C(=O)Nc2sc3c(c2C(=O)O)CCCC3)c1	0%	8%	0%	?	5.8µM*
COc1cccc(-c2nnc3n2N=C(c2ccccc2OC)CS3)c1	.	.	.	-1%	?
C=CCn1c2ccccc2c2nnc(SCCN3CCCCC3)nc21	0%	1%	0%	2%	0%
CC(C)[n+]1ccn(C2=C([O-])c3ccccc3C(=O)/C2=N\S(=O)(=O)c2ccccc2)c1	-2%	23%	0%	-8%	23µM*
O=C(O)Cn1cnc2c(OCc3ccccc3)ncnc21	-1%	.	0%	2%	-2%
CC1CCN(S(=O)(=O)c2ccc3c(c2)C(=NO)c2cc(S(=O)(=O)N4CCC(C)CC4)ccc2-3)CC1	7%	-24%	-1%	5.2µM*	4.1µM*
Cc1ccc(-c2nc(Nc3cccc(O)c3)c3ccccc3n2)cc1	6%	1%	0%	8%	2%
O=C(C1CCN(S(=O)(=O)c2ccc(Br)s2)CC1)N1CCN(c2cccc(Cl)c2)CC1	0%	23%	.	-6%	?
Fc1cccc(F)c1/C=C/c1ccc2ccccc2n1	?	-23%	-1%	15%	?
CCc1ccccc1NC(=O)c1nn(-c2ccc(C)cc2)c(=O)c2c1c1ccccc1n2C	5%	-3%	.	1%	4%
CC(=O)c1c(C)[nH]c(C(=O)CN2CCN(S(=O)(=O)c3ccc(C(C)C)cc3)CC2)c1C	0%	.	0%	-13%	15µM*
COc1ccc(NC(=S)N(CCc2c(C)[nH]c3ccc(C)cc23)Cc2cccnc2)cc1	5%	4%	3%	?	21µM*
CN1CC2(Cc3cc([N+](=O)[O-])ccc31)C(=O)OC(C)(C)OC2=O	.	.	.	-13%	?
Cc1cccc(N2CCN(C(=O)C3CCCN(S(=O)(=O)c4ccc(Br)s4)C3)CC2)c1C (stereo unspecified)	-1%	?	.	-6%	10µM*
CNc1snc(C)c1C(=O)OCC(=O)c1cc(F)ccc1OC	?	.	0%	-8%	12µM*
COc1cccc(NC(=O)Nc2cc(Cl)ccc2C)c1	2%	11%	0%	-3%	18µM*
CC(C)Oc1ccc(CNC(=O)c2ccc3nc(SCc4ccc(F)cc4)n(C)c3c2)cc1	1%	-3%	.	2%	11%
COc1cc(-c2nnn(CC(=O)Nc3ccc(OC(F)(F)F)cc3)n2)cc(OC)c1OC	9%	?	.	-17%	?
O=S(=O)(c1ccc(Br)s1)N1CCN(c2cccc(C(F)(F)F)c2)CC1	1%	19%	.	9%	-7%[9.27 µM]
Cc1ccnn1CC(=O)N/N=C/c1ccc([N+](=O)[O-])s1	1%	?	0%	-22%	26µM*
COc1ccc(NC(=O)c2ccc(COCC(F)(F)C(F)F)cc2)cc1OC	0%	-3%	0%	-5%	-22%
Cc1ccc(NC(=O)c2ccc3c(c2)C(=O)N(CC2CCCO2)C3=O)cc1C (stereo unspecified)	3%	0%	7.1µM*	2%	?
O=[S+]([O-])(/C=C/c1nc(Nc2cc(F)cc(F)c2)c2ncn(CC(F)F)c2n1)c1ccccc1	.	.	.	-8%	-14%
SMILES	Nrf2 activator	miR-21 act	B2AR arrestin	A549 viability	Nrf2 inh
COc1ccc(N2CCN(C(=O)CSc3nnc4n3C(C)(C)Cc3ccccc3-4)CC2)cc1	0%	17%	?	-7%	?
Cc1ccc(NC(=O)c2ccc(CNS(=O)(=O)c3ccc4c(c3)C(C)(C)C(=O)N4C)cc2)cc1F	0%	?	.	-19%	23µM*
Cn1c(SCc2ccc(F)cc2)nc2ccc(C(=O)NCc3ccc(Cl)cc3)cc21	3%	1%	.	2%	15µM*
Cc1ccc(-c2cc(C3C4C=CCC(C)C4C(=O)N3Cc3ccccc3)ccc2F)cc1 (stereo unspecified)	.	.	.	9%	?
CCc1cccc(NC(=O)c2ccc(CNS(=O)(=O)c3ccc4c(c3)C(C)(C)C(=O)N4C)cc2)c1	-1%	?	.	-21%	16µM*
CCCCCc1ccc(OCCCC[n+]2ccc(C)cc2)c(CCCCC)c1	-2%	?	-1%	-19%	10µM*
Cc1ccc(C2N=C(Nc3nc4ccccc4o3)NC3=C2C(=O)CC(C)(C)C3)cc1 (stereo unspecified)	.	.	.	-2%	22%
CCOC(=O)c1cccc(NC(=O)Nc2cc(OC)ccc2OC)c1	3%	-5%	0%	-8%	21µM*
CN1/C(=C\C(=O)c2cncc(Br)c2)C(C)(C)c2ccccc21	1%	22%	0%	-11%	23µM*
Cc1ccc2c(c1)C1(C=CC(=O)C=C1)CC(=O)N2C	.	.	.	-6%	-5%
Cc1ccccc1NC(=O)Cn1c(=O)n(Cc2ccco2)c(=O)c2cccnc21	-1%	-8%	.	-3%	0%
COc1cc(OC)cc(C(=O)N2CC(=O)Nc3ccc(Cl)cc3C2c2ccccc2)c1 (stereo unspecified)	0%	-3%	.	0%	3%[9.27 µM]
CCN(CC)CCC(c1cc(OC)c(OC)c(OC)c1)c1c(OC)cc(OC)c2c1OC(=O)CC2c1ccc(N(C)C)cc1 (stereo unspecified)	.	.	.	2%	18%
Cc1cc(/C=N/n2c(COc3ccccc3C)nc3ccccc3c2=O)c(O)c([N+](=O)[O-])c1	3%	-17%	0%	?	8.2µM*
Cc1ccc(-c2cc(C(=O)NNC(=O)c3csc(N4CCOCC4)n3)c3ccccc3n2)cc1	13%	.	0%	-19%	21µM*
CCC(C)Nc1ccc(NC(C)CC)cc1 (stereo unspecified)	-3%	.	0%	0.15µM*	0.073µM*
Cc1cc(F)ccc1S(=O)(=O)N1CCC2(CC1)OCCN2S(=O)(=O)c1cccs1	2%	.	0%	-12%	12µM*
c1nc(NCCCN2CCOCC2)c2cc(-c3ccc4c(c3)OCO4)ccc2n1	.	.	.	15%	-27%
CC1=NNC(=O)C1CC(=O)N/N=C/C(Br)=C/c1ccccc1 (stereo unspecified)	?	10%	-1%	-7%	1%
COc1cccc(N2CCN(C(=O)C3CCC(CNS(=O)(=O)c4ccc(Br)s4)CC3)CC2)c1 (stereo unspecified)	0%	24%	.	-20%	16µM*
N=c1oc2cc(O)ccc2cc1C(=O)Nc1ccc(Br)cc1	4%	-38%	0%	3%	21µM*
COc1ccc2c(c1)c1nc3n(c(=O)c1n2CC(=O)Nc1ccccc1)CCCS3	0%	0%	-1%	2%	0%
